Measurements as given in ChEMBL document CHEMBL3988442, “University of Dundee, Small-Polar-MMV Screening Library” (2021).
For some of these results: Measured potencies and affinities stand elsewhere.

Key:
Design in all cases: scale not given: direction of the effect not stated beside the values
[1] = target: Protein translocase subunit SecA (Escherichia coli (strain K12)) (UniProt P10408); test: Assay to Identify E. coli SecA ATPase Inhibitors; type: functional; settings: 30 µM
[2] = target: T1, Ubiquitin-activating enzyme e1, putative (Leishmania donovani (strain BPK282A1)) (UniProt E9BSI1); test: Leishmania donovani Ubiquitin Activating Enzyme (LdE1); type: functional; settings: 30 µM
T1 sequence (whole entry): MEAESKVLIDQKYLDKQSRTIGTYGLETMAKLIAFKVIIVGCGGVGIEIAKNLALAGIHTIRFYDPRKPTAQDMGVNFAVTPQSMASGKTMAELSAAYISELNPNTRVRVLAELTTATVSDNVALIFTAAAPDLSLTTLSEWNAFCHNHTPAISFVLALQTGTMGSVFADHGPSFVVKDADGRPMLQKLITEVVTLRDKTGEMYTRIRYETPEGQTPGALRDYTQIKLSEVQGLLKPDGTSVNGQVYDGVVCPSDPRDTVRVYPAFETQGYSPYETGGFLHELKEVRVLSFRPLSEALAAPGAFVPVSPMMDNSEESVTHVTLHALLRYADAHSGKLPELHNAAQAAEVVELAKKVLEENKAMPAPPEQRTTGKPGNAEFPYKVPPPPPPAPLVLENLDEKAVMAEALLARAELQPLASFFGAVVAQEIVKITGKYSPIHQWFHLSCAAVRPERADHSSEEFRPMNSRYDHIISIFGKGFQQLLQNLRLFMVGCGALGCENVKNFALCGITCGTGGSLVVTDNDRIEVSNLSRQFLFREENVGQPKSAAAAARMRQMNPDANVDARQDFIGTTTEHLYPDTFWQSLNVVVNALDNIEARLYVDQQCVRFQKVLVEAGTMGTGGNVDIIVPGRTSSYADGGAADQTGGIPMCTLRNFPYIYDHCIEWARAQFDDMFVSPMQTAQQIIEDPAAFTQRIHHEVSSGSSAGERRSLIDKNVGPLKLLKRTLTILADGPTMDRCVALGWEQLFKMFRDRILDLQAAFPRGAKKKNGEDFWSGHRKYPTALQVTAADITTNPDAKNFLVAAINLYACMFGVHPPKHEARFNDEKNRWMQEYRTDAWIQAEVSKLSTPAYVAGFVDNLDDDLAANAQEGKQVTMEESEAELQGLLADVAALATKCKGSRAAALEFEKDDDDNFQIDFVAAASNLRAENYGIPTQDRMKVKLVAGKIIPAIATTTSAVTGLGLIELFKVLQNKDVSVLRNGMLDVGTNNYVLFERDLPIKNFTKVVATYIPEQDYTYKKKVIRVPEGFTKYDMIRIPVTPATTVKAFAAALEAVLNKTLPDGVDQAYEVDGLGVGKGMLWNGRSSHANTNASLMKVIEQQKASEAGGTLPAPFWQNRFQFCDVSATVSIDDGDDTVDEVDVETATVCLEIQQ

[3] = target: AMP-activated protein kinase, AMPK (Homo sapiens) (UniProt P54646+O43741+P54619+Q9UGJ0+Q9Y478+Q13131+Q9UGI9); test: AMP-dependent Kinase enzyme assay. An in vitro enzyme assay that detects ADP turnover that is directly proportional to AMPK activity. This uses naive AMPK that is activated during the assay with MK-8722; type: functional; settings: 30 µM
[4] = target: Sialic acid-binding Ig-like lectin 9 (Homo sapiens) (UniProt Q9Y336); test: Hs-Siglec9 ALPHAscreen SOP 20170721; settings: 10 µM
Chain of Sialic acid-binding Ig-like lectin 9 (Homo sapiens) (Q9Y336 whole entry): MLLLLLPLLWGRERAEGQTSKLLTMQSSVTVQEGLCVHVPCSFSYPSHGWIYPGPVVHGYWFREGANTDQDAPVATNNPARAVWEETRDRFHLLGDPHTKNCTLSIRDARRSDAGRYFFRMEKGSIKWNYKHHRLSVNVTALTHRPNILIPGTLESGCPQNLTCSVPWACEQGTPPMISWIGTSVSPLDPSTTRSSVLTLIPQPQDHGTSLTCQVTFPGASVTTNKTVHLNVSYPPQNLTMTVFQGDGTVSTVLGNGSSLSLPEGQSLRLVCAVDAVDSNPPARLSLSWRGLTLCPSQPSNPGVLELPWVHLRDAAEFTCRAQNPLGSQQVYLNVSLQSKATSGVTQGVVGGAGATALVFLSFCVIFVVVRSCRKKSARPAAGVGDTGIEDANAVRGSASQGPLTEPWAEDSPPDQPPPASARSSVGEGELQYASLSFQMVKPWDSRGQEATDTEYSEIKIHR

Trypanosoma cruzi = test: Trypanosoma cruzi phosphomannomutase and mannose-1-phosphate guanylyltransferase assay; type: functional; settings: 10 µM
[5] = target: T2, Arginase-2, mitochondrial (Homo sapiens) (UniProt P78540); test: in vitro enzyme assay to detect the production of urea directly proportional to the activity of Arginase II; type: functional; settings: 33.3 µM; note: in the data most compounds retested in dose-response had high values
T2 sequence (whole entry): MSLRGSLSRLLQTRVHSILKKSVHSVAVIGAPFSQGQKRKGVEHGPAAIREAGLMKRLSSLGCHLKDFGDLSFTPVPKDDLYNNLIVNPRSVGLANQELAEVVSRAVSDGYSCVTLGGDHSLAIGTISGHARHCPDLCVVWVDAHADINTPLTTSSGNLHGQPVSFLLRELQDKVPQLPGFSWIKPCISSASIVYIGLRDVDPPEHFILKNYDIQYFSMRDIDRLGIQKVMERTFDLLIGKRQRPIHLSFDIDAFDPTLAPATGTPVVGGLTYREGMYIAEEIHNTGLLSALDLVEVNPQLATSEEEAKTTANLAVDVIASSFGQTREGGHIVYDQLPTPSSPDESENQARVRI

[6] = target: T3, Proteasome subunit beta (Trypanosoma cruzi) (UniProt O96673); test: Trypanosoma cruzi proteasome chymotrypsin-like activity (TcProtChymo) assay.; note: in the data most compounds retested in dose-response had high values; type: functional; settings: 9.37 µM
T3 sequence (whole entry): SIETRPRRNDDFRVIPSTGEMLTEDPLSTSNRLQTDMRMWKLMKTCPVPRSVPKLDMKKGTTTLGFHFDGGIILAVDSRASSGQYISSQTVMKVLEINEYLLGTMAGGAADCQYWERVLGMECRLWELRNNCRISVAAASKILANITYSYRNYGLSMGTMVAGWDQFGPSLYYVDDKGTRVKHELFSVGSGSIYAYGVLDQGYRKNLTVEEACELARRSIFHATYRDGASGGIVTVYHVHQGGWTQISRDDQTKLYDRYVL

Homo sapiens = species on record: Homo sapiens; test: To identify inhibition of the IFN signalling (Jak-Stat) pathway via expression of an eGFP reporter gene under the control of an IFN-stimulated response element (ISRE) containing MxA promoter.; type: functional; settings: 30 µM
[7] = target: T4, Tyrosyl-tRNA synthetase, putative (Trypanosoma cruzi (strain CL Brener)) (UniProt Q4DSP6); test: Trypanosoma cruzi tyrosyl tRNA synthetase (TcYRS) _High Tyrosine SOP; type: functional; settings: 30 µM; note: in the data most compounds retested in dose-response had high values
T4 sequence (whole entry): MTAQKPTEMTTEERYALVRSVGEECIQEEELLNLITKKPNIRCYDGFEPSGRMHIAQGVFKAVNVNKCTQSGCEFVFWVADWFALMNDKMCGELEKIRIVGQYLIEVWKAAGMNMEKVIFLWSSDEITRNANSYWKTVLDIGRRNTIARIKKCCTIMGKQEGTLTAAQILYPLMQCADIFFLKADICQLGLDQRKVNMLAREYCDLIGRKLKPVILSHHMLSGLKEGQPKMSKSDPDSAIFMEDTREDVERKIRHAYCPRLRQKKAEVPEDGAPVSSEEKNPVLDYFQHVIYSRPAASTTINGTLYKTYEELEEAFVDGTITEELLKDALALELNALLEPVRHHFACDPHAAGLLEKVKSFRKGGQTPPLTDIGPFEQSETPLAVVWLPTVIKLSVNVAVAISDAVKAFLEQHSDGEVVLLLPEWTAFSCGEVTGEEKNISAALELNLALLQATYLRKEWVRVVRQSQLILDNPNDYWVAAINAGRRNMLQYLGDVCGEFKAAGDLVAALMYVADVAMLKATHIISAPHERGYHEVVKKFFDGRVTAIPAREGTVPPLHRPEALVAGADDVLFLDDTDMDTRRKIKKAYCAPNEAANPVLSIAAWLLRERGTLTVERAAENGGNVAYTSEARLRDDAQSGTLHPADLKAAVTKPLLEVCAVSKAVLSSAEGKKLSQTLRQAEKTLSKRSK

[8] = target: T4, Tyrosyl-tRNA synthetase, putative (Trypanosoma cruzi (strain CL Brener)); test: Trypanosoma cruzi tyrosyl tRNA synthetase (TcYRS) SOP; type: functional; settings: 30 µM
[9] = target: Chromo domain-containing protein 1 (Saccharomyces cerevisiae (strain ATCC 204508 / S288c) (Baker's yeast)) (UniProt P32657); test: ScCHD-1 Enzyme Inhibition Assay; type: functional; settings: 30 µM; note: in the data most compounds retested in dose-response had high values
Chain of Chromo domain-containing protein 1 (Saccharomyces cerevisiae (strain ATCC 204508 / S288c) (Baker's yeast)) (P32657 whole entry, the tested form may be a part): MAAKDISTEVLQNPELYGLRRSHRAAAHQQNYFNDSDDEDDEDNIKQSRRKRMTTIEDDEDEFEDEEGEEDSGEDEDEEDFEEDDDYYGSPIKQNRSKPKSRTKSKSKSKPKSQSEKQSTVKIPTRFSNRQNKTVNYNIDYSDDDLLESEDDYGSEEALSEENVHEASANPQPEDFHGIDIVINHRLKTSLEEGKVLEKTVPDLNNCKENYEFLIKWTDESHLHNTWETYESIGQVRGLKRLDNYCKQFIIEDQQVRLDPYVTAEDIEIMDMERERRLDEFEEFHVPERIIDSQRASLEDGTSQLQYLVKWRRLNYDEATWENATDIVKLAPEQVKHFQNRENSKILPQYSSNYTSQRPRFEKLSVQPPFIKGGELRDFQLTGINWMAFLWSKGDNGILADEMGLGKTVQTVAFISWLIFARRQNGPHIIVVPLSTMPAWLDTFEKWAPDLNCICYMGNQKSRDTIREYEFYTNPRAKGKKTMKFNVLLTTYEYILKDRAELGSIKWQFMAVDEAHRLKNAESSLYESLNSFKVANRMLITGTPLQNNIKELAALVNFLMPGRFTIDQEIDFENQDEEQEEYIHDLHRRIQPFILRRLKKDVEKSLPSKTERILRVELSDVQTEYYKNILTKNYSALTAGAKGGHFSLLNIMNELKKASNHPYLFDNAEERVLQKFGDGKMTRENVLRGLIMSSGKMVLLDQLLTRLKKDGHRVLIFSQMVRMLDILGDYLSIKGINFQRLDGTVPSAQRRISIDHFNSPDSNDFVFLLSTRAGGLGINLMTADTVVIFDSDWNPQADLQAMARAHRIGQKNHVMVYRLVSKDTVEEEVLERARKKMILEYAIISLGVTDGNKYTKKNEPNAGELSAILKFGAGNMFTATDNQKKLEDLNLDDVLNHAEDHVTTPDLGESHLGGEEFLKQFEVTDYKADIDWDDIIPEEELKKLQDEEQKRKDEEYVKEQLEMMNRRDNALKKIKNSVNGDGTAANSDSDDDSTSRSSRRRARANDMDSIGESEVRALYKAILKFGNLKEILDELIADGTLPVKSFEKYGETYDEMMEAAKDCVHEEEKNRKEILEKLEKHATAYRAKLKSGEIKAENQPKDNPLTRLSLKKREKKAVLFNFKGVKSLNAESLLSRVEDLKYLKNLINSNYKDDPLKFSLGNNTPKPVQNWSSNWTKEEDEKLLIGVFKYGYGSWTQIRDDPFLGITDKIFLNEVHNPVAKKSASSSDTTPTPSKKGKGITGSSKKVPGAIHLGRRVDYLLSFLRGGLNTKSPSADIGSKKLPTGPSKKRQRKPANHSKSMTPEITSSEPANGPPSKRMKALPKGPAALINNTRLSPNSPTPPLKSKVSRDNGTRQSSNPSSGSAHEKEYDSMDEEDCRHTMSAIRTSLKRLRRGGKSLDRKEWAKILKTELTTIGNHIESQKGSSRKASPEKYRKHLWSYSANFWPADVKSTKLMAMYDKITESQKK

Chain of Protein translocase subunit SecA (Escherichia coli (strain K12)) (P10408 whole entry): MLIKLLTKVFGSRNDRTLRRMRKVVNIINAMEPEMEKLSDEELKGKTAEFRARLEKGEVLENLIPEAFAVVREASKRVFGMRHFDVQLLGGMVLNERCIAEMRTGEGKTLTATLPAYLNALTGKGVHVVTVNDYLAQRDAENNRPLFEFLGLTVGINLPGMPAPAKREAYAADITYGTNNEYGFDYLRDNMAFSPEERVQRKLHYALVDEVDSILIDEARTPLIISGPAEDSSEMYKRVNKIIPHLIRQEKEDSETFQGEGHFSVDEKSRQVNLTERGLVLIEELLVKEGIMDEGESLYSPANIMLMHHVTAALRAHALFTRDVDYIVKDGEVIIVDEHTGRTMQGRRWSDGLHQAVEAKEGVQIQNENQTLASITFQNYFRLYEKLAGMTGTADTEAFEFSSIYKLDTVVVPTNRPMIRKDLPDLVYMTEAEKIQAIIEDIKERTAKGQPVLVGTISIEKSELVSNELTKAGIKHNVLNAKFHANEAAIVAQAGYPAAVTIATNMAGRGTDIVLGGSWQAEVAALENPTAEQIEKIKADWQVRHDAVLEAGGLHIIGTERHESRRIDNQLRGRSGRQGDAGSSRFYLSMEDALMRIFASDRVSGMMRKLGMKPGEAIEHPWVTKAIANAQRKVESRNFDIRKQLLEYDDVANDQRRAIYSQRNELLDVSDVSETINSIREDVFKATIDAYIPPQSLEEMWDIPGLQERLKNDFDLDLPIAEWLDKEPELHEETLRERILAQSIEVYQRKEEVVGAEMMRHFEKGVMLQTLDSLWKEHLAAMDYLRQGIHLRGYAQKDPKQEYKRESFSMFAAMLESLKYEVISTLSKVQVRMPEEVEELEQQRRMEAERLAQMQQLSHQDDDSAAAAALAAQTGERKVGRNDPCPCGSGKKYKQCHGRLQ

Row | SMILES | Percent Effect [1] [%] | Percent Effect [2] [%] | Percent Effect [3] [%] | Percent Effect [4] [%] | Percent Effect (Trypanosoma cruzi) [%] | Percent Effect [5] [%] | Percent Effect [6] [%] | Percent Effect (Homo sapiens) [%] | Percent Effect [7] [%] | Percent Effect [8] [%] | Percent Effect [9] [%]
1 | Cc1nc(C2CCCN(C(=O)c3ccc(N4CCCC4)nc3)C2)no1 (stereo not drawn) | -3.94 | 3.8 | 7.78 | 4.58 | 3.18 | -8.39 | 1.37 | 13.9 | 4.17 | 12.7 | -26.5
2 | O=C(C1CCN(c2snc3ccccc23)CC1)N1CCCCCC1 | 1.1 | 24.1 | 2.83 | -3.46 | -0.923 | -4.52 | 13.7 | 59.6 | 5.21 | 7.59 | -21.3
3 | COCCC(=O)Nc1ccnc(Oc2ccccc2)c1 | 2.99 | -5.26 | 0.138 | -14 | -6.91 | 7.1 | 15.4 | 19.5 | 1.06 | 7.79 | -6.2
4 | O=C(CC1CC1)NCc1cn2c(n1)CN(CC1CC1)CC2 | -3.1 | 13.3 | 16.6 | -9.15 | -3.54 | 1.63 | 10.7 | 3.1 | -3.19 | 8.97 | -5.22
5 | Cc1ccc(N2CCCC3(COCCN(c4nccs4)C3)C2)nn1 (stereo not drawn) | 0.955 | 0 | -4.27 | 3.78 | 1.79 | 1.2 | 11.7 | -6.58 | 5.21 | 3.7 | -1.92
6 | Cn1cc(CN2CCC3(CCCN(Cc4ccccn4)C3)CC2)cn1 | -1.45 | -5.48 | -0.391 | 0.486 | 2.98 | 1.2 | 4.54 | -10.8 | 3.12 | 1.24 | 3.63
7 | COc1cccc(C2CCCN2Cc2nc3c(cnn3C)c(=O)[nH]2)c1 (stereo not drawn) | -0.893 | 22.8 | 2.53 | -5.13 | 0.661 | 3.8 | 14.2 | 17.2 | 6.4 | 24.1 | -5.39
8 | CC(C)N(C)Cc1cnc2n1CCN(C(=O)NC1CCCC1)C2 | -1.5 | 0 | 9.85 | -1.01 | -7.09 | 3.96 | 13.7 | 7.83 | 1.06 | 1.28 | 0.39
